The results in this text go back to publication PMC5540273 (PLoS ONE, 2017).

What all share (details): concentration: 1 μM, replicates: in singlicate; n = 1
Test [1] deals with STK36.
In test [2] the test system is STK39.
The subject of test [3] is SYK.
Test [4] has as its system SgK110.
The test system of test [5] is T1, TAK1.
T1 construct: gene MAP3K7

For test [6], the system named is TAOK1.
Test [7] deals with TAOK2.
The test system of test [8] is TAOK3.
Test [9] deals with TBK1.
The test system of test [10] is TEC.
Test [11] deals with TESK1.
For test [12], the system named is TGFBR1.
Test [13] deals with TGFBR2.
Test [14] deals with TIE1.
Test [15] has as its system T2, TIE2.
T2 construct: gene TEK

Test [16] has as its system TLK1.
For test [17], the system named is TLK2.
Test [18] concerns TNIK.
Test [19] has as its system TNK1.
Test [20] relates to TNK2.
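Further: KINOMEscan kinase panel screen.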

Take `COc1cc(Nc2ncc3c(C)nc(-c4cc5ccccc5[nH]4)n3n2)cc(OC)c1OC` [GW869516]: the “%Inh” value is recorded as 6% in [1]; 0% in test [2]; 53% in test [3]; 0% in test [4]; 48% in test [5]; 0% in [6]. Further, the “%Inh” value amounted to 0% in [7]; 0% in test [8]; 58% in test [9]; 0% in test [10]; 1% in [11]; 14% in test [12]. The “%Inh” value in test [13] was 0%; in test [14], 46%; in test [15] it was 32%; in test [16], 0%; in [17] it was 0%; in test [18], 47%. The “%Inh” value is recorded as 49% in test [19] and 17% in test [20].

Regarding `Cl.Cl.NCC(NCc1ccc(-c2ccnc3[nH]ccc23)s1)c1ccccc1` (stereo not shown) [GSK1321565], the “%Inh” value in test [1] is reported as 0%; in test [2], 5%; in test [3], 23%; in test [4], 8%; in [5] it was 44%; in test [6] it was 26%. Further, the “%Inh” value is listed as 0% in [7]; 0% in test [8]; 8% in [9]; 0% in [10]; 18% in [11]; 15% in [12]. Besides, the “%Inh” value in [13] worked out at 0%; in test [14] it was 9%; in [15], 0%; in test [16], 0%; in test [17] it was 0%; in [18], 0%. Besides, the “%Inh” value in [19] and in test [20] was 0% each time.

For the compound `COc1ccc(Nc2nccc(N3CCC(NC(=O)Nc4cccc(OC)c4)C3)n2)cc1` (stereo not shown) [GSK1379742], the “%Inh” value in test [1] is reported as 0%; in test [2], 5%; in test [3] it was 25%; in test [4], 0%; in [5] it was 0%; in test [6], 0%. Further, the “%Inh” value in test [7] is reported as 0%; in [8] it was 0%; in [9] it was 6%; in [10] it was 1%; in test [11], 36%; in test [12], 0%. The “%Inh” value in test [13] is 9%; in test [14], 0%; in test [15], 0%; in [16] it was 0%; in test [17], 0%; in test [18], 0%. Further, the “%Inh” value amounted to 0% in [19] and 12% in test [20].

Take `CC(C)(C)c1ccc2nccc(Nc3cccc(O)c3)c2c1` [GW856795]: the “%Inh” value in test [1] is recorded as 0%; in test [2], 14%; in test [3], 0%; in test [4] it was 0%; in [5] it was 23%; in [6], 100%. Further, the “%Inh” value in test [7] was 0%; in test [8], 59%; in test [9], 14%; in [10] it was 12%; in test [11], 0%; in test [12], 42%. Further, the “%Inh” value in [13] was found to be 88%; in [14], 0%; in [15], 2%; in [16], 12%; in test [17], 0%; in test [18], 0%. In addition, the “%Inh” value in test [19] is on record as 19%; in [20], 0%.

On to `Oc1cc(Nc2ccnc3cc(I)ccc23)ccc1F` [GW552771], for which the “%Inh” value worked out at 0% in test [1]; 21% in test [2]; 19% in test [3]; 0% in [4]; 0% in test [5]; 0% in test [6]. The “%Inh” value is given as 0% in [7]; 0% in [8]; 0% in test [9]; 12% in [10]; 13% in [11]; 62% in [12]. For the same compound, the “%Inh” value was determined as 99.9% in test [13]; 0% in test [14]; 0% in test [15]; 10% in test [16]; 0% in [17]; 47% in [18]. In addition, the “%Inh” value is 4% in test [19] and 2% in test [20].
